Compound activity: PubChem BioAssay, National Center for Advancing Translational Sciences (NCATS)
This is a sample that favours compounds with a hit; in the whole collection about 12% have one here.
Sfp inh – qHTS Assay for Inhibitors of Bacillus subtilis Sfp phosphopantetheinyl transferase (PPTase). 4'-phosphopantetheinyl transferase ffp (Bacillus subtilis), Q9F4F7. Biochemical Sfp PPTase activity, qHTS. Potency, µM, for the others: largest response in the series, negative = inhibition, usual class: inhibitors. 3.5% of 310,000 active;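 further: the enzyme is Sfp with the accession as filed and its product quenches rhodamine fluorescence; 0% = enzyme reaction without inhibitor and -100% = no enzyme wells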
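After 15 min at room temperature with compound, 15 nM Sfp received 5 uM rhodamine-CoA plus 12.5 uM BHQ-2-ybbR (50 mM Hepes pH 7.6, 10 mM MgCl2). Rate came from the fluorescence difference over 30 min, ex 525/em 598 nm.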
HP1b binding inh – HTS for Inhibitors of HP1-beta Chromodomain Interactions with Methylated Histone Tails; Potency, µM (doses to about 114 µM), inactives show at the top dose activity change, negative = inhibition, hits mostly inhibitors; AlphaScreen HP1-beta / biotin-H3K9me3 peptide binding; Chromobox protein homolog 1 (Homo sapiens), P83916; 0.56% of 390,000 active; further: nearly all actives have a fitted effect of over 70% in size
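Compound inhibition of the preformed complex between 50 nM HP1-beta and 50 nM biotinylated H3K9me3 peptide was read by AlphaScreen. Buffer was PBS pH 7.4 with 0.01% Tween-20. Incubations ran 30 min at room temperature, with 10 ug/mL donor/acceptor beads.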
BAZ2B block – qHTS Assay for Inhibitors of BAZ2B | Bromodomain adjacent to zinc finger domain protein 2B (Homo sapiens), Q9UIF8 | 4.4% of 360,000 active | AID 504333, 2011 | Potency, µM (series often up to 114 µM), inactives show at the highest dose activity change, negative = inhibition, actives largely listed as inhibitors | AlphaScreen BAZ2B-H3K14Ac peptide displacement; further: on the % scale 0 is the no-effect control and ±100 the full control effect; nearly all actives have a fitted effect of over 60% in size
Target sequence (Q9UIF8 whole entry, looked up, the tested form may be a part): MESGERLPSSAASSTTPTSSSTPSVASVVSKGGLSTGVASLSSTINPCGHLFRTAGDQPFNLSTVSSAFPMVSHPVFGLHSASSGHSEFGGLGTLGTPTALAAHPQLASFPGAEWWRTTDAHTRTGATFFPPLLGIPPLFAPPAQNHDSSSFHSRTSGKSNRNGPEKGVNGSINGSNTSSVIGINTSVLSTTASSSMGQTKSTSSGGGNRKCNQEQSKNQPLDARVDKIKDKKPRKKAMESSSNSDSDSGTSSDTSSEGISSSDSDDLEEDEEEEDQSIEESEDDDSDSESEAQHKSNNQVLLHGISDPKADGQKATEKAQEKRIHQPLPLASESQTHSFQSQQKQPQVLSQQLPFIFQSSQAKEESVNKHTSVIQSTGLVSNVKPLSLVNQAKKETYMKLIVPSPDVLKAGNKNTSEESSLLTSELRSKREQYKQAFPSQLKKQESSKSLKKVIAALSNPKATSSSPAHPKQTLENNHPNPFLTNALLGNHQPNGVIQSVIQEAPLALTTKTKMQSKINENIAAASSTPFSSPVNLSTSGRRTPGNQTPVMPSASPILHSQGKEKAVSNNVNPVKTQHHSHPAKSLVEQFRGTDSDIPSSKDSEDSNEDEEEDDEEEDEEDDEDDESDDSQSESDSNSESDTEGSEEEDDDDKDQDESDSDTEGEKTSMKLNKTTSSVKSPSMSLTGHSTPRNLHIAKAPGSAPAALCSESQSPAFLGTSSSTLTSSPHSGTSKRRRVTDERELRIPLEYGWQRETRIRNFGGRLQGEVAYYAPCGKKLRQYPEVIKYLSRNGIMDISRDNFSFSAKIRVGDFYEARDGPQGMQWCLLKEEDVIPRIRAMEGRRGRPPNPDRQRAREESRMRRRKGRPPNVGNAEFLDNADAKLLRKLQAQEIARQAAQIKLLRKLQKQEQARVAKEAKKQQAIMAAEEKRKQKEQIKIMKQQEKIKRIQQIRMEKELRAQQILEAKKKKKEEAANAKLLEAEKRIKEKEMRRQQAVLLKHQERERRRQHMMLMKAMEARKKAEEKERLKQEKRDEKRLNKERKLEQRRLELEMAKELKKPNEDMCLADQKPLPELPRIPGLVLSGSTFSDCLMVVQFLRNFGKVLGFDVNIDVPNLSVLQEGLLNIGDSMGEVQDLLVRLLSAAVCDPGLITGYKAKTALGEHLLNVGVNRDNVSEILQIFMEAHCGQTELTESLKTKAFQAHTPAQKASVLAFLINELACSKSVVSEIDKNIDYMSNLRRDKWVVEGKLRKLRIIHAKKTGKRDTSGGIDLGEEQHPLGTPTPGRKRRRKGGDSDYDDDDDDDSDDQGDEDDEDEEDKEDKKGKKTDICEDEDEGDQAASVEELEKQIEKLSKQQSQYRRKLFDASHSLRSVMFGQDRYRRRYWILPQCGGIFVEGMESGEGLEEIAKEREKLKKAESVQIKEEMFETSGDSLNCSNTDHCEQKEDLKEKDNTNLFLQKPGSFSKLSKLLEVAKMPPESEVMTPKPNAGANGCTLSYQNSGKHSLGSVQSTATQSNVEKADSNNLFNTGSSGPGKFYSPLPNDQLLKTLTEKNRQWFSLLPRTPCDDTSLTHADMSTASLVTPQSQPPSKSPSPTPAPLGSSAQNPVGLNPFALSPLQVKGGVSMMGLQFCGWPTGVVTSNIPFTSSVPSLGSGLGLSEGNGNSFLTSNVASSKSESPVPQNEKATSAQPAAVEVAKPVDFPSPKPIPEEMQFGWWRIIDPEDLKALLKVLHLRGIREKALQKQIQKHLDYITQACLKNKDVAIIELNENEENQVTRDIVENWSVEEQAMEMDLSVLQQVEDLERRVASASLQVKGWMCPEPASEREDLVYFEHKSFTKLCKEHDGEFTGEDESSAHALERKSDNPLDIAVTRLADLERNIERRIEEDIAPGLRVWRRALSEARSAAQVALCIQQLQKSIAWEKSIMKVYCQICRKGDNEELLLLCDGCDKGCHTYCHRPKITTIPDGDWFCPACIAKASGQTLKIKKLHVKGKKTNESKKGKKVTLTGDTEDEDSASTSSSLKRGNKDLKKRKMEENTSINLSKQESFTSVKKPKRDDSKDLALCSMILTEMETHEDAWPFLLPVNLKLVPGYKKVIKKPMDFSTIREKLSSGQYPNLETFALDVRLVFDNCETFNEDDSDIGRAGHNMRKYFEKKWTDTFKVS
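Compounds, titrated to a top concentration of 110 uM, were incubated 30 min at room temperature with preformed BAZ2B/acetyl-K14 H3 peptide complex (50 nM each). Proximity signal was measured by AlphaScreen after 20 min with beads.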
G9a inh – qHTS Assay for Inhibitors of Histone Lysine Methyltransferase G9a; Histone-lysine N-methyltransferase EHMT2 (Homo sapiens), Q96KQ7; 8.8% of 350,000 active; Potency, µM (top dose mostly 102 µM), for the others: at the highest dose activity, negative = inhibition, hits mostly inhibitors; G9a H3K9 monomethylation, AlphaScreen, 2 h; further: on the % scale 0 is the no-effect control and ±100 the full control effect; nearly all actives have a fitted effect of over 75% in size
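G9a (20 nM) preincubated 15 min RT with compounds, then 500 nM biotinylated H3K9 peptide and 20 uM SAM added; 2 h RT reaction. Monomethyl-H3K9 product detected by AlphaScreen with anti-H3K9me1 antibody, streptavidin donor and anti-rabbit IgG acceptor beads.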
JMJD2A Tudor – qHTS Assay for Inhibitors of JMJD2A-Tudor Domain. 4.4% of 390,000 active. Lysine-specific demethylase 4A (Homo sapiens), O75164. AID 504339, 2011. AlphaScreen JMJD2A-Tudor / H3K4me3 peptide binding. Potency, µM (doses to about 114 µM), inactives show at the top dose activity change, negative = inhibition, most hits filed as inhibitors; further: on the % scale 0 is the no-effect control and ±100 the full control effect; nearly all actives have a fitted effect of over 50% in size
Starred values were filed as active, the others as inactive; [ ] = another dose, or the depositor's remark. The call rests on the fitted dose curve; in most records, active means well fitted curve in the direction sought with a large enough effect; inconclusive means small, poorly fitted or top-dose-only effect, or another doubt; inactive means no such curve, though single readings can be large; an effect the other way counts as inactive or inconclusive. Potency means the concentration at half of the fitted maximal effect.

O=[N+]([O-])c1cc(/C=N/N2CCN(Cc3ccccc3)CC2)ccc1Cl was read as Sfp inh -2.9%, HP1b binding inh inconclusive, BAZ2B block 11.2µM*, G9a inh 28.2µM* and JMJD2A Tudor inconclusive.
Screening CN(Cc1cccc(F)c1)CC(O)COCc1ccccc1Cl (configuration not stated) returned Sfp inh -10.2%, HP1b binding inh inconclusive, G9a inh 56.2µM* and JMJD2A Tudor 22.4µM*.
For CN(CC(O)COCc1ccccc1F)C1CCCCC1 (configuration not stated) the results were Sfp inh 15.7%, HP1b binding inh 30.0%, BAZ2B block -1.3%, G9a inh 10.8%[12.7 µM] and JMJD2A Tudor -10.1%.
Screening O=C(NC(Cc1ccccc1)C(=O)O)/C(=C\c1ccco1)NC(=O)c1ccccc1 (configuration not stated) returned Sfp inh 35.5µM*, HP1b binding inh -12.8%, BAZ2B block -29.3%, G9a inh inconclusive and JMJD2A Tudor -18.8%[57.1 µM].
CC(C)c1csc(CN2CCN(CCc3ccccc3)C(CCO)C2)n1 (configuration not stated) was read as Sfp inh -14.3%, HP1b binding inh 21.2%, BAZ2B block -3.3% and JMJD2A Tudor -10.7%.
C(=N\NC1=Nc2cccc3cccc1c23)/c1cccnc1 was read as Sfp inh inconclusive, HP1b binding inh -30.9%, BAZ2B block 39.8µM*, G9a inh inconclusive and JMJD2A Tudor inconclusive.
`COc1cc(SC#N)ccc1N=Cc1c(C)[nH]n(-c2ccc(C)c(C)c2)c1=O` gave Sfp inh 0.1%, HP1b binding inh -8.0%, BAZ2B block -2.1%, G9a inh 10µM* and JMJD2A Tudor -18.8%.
CCCc1nc2c(s1)CCc1onc(-c3ccc(Cl)cc3)c1-2 was read as HP1b binding inh 67.3%, BAZ2B block 23.7%, G9a inh -4.8%[2.33 µM] and JMJD2A Tudor 16.6%.
For COC(=O)c1c(-c2cccs2)csc1NC(=O)c1ccc(Cl)cc1 the results were HP1b binding inh 19.2%, BAZ2B block -20.0%, G9a inh 2.24µM* and JMJD2A Tudor -29.5%.
For CCOC(=O)c1cc(C(=O)c2ccccc2O)cn2c(=O)c3c(C)c(C)sc3nc12 the results were Sfp inh 44.7µM*, BAZ2B block inconclusive and G9a inh -128.5%[59 µM].
COc1ccc(OC)c(/C=C2\SC(=S)N(NS(=O)(=O)c3ccccc3)C2=O)c1 was read as Sfp inh 1.4%, HP1b binding inh -2.7%, BAZ2B block 39.8µM*, G9a inh -37.4%[12.7 µM] and JMJD2A Tudor inconclusive.
`CC(C)NC(=O)c1cc(-c2ccco2)nn1-c1ccc(Cl)cc1` gave Sfp inh 10µM*, HP1b binding inh inconclusive, BAZ2B block 50.1µM*, G9a inh 3.55µM* and JMJD2A Tudor 35.5µM*.
COc1cc(OC)cc(C(=O)NCc2n[nH]c(=S)n2-c2ccccc2OC)c1 was read as Sfp inh inconclusive, HP1b binding inh 22.5%, BAZ2B block 4.1%, G9a inh 1µM* and JMJD2A Tudor 10µM*.
Screening COc1ccc(CN2CCN(C(=O)c3ccc(-c4ccccc4)cc3)CC2)c(OC)c1OC returned Sfp inh 11.8%, HP1b binding inh 9.3%, BAZ2B block inconclusive, G9a inh -4.8% and JMJD2A Tudor -33.3%.
For COc1ccc(CCNC(=O)C2=CCN(S(=O)(=O)c3ccc(F)cc3)CC2)cc1OC the results were Sfp inh 0.6%, HP1b binding inh 16.9%, BAZ2B block -3.5%, G9a inh inconclusive and JMJD2A Tudor -14.5%.
`O=C(CCN1C(=O)c2ccccc2C1=O)N1CCN(Cc2ccc(Cl)cc2Cl)CC1` gave Sfp inh -5.3%, HP1b binding inh 14.5%, BAZ2B block 3.8%, G9a inh 39.8µM* and JMJD2A Tudor -19.3%.
CCNC(=S)N(CCc1c(C)[nH]c2ccc(C)cc12)Cc1cccnc1 was read as Sfp inh 6.3%, HP1b binding inh inconclusive, BAZ2B block inconclusive, G9a inh 10.7%[2.33 µM] and JMJD2A Tudor inconclusive.
`COCCOC(=O)C1=C(C)Nc2ncnn2C1c1ccco1` (configuration not stated) gave Sfp inh 0.4%, HP1b binding inh 23.7%, BAZ2B block 0.0%, G9a inh -3.8%[59 µM] and JMJD2A Tudor -8.5%.
Screening CC1CCCN(CCCN2C(=O)C3C(C(=O)Nc4ccc(Cl)cc4)C4C=CC3(O4)C2C(=O)NC2CCCCC2)C1 (configuration not stated) returned Sfp inh 7.2%, HP1b binding inh -23.7%, BAZ2B block -3.2%, G9a inh 44.7µM* and JMJD2A Tudor -15.8%.
CC(Sc1nc2ccccc2c(=O)[nH]1)C(=O)O (configuration not stated) was read as Sfp inh 3.8%, HP1b binding inh 13.0%, BAZ2B block -6.6%, G9a inh 3.16µM* and JMJD2A Tudor -8.2%.
`COc1ccc(CN2CCC(N3CC(C)OC(C)C3)CC2)c(OC)c1OC` (configuration not stated) gave Sfp inh 56.2µM*, HP1b binding inh inconclusive, BAZ2B block inconclusive and JMJD2A Tudor 20µM*.
Screening Cc1ccc(OC(=O)c2cc(-c3ccc(Cl)cc3)on2)c(C)c1 returned HP1b binding inh 44.4%, BAZ2B block -25.2%, G9a inh 0.5%[59 µM] and JMJD2A Tudor -2.3%.
`O=C(C1=NN[C@@H]2C(=O)N(c3ccccc3C(F)(F)F)C(=O)[C@H]12)c1cnccn1` gave Sfp inh 4.3%, HP1b binding inh 64.9%, BAZ2B block -23.1%, G9a inh inconclusive and JMJD2A Tudor -1.6%.
`Cc1ccc(N2CC(C)Cn3c2nc2c3c(=O)n(CC(=O)OCc3ccccc3)c(=O)n2C)cc1C` (configuration not stated) gave Sfp inh 16.6%, HP1b binding inh 4.2%, BAZ2B block 2.3%, G9a inh -5.1%[12.7 µM] and JMJD2A Tudor inconclusive.
Screening Cc1ccc(NNC(=O)c2cc(C(C)(C)C)nn2Cc2ccccc2)cc1 returned Sfp inh 8.6%, HP1b binding inh inconclusive, BAZ2B block 0.1%, G9a inh 3.55µM* and JMJD2A Tudor 70.8µM*.
Cc1cc(S(=O)(=O)C(CNC(=O)COc2ccccc2)c2cccs2)ccc1F (configuration not stated) was read as HP1b binding inh 55.7%, BAZ2B block 4.1%, G9a inh 21.6%[59 µM] and JMJD2A Tudor -1.0%.
Screening CC(C)(c1ccccc1)c1ccc(OCCCNCCO)cc1 returned Sfp inh -28.3%, HP1b binding inh -6.7%, BAZ2B block 56.2µM*, G9a inh -23.1%[12.7 µM] and JMJD2A Tudor -15.3%[11.4 µM].
`COn1c2c(c3c4no[n+]([O-])c4ccc31)CCCC2` gave Sfp inh 11.3%, HP1b binding inh 10.8%, BAZ2B block -28.4%, G9a inh -16.0% and JMJD2A Tudor -14.7%.
`CC(C)CC(C(=O)OCC(=O)c1c(N)n(C)c(=O)n(C)c1=O)N1C(=O)c2ccccc2C1=O` (configuration not stated) gave Sfp inh -17.0%, HP1b binding inh 18.0%, BAZ2B block -28.7%, G9a inh 11.2µM* and JMJD2A Tudor -30.8%.
Screening O=C(Nc1cc2c3c(c1)CC(=O)N3CCC2)c1ccccc1Br returned HP1b binding inh 6.8%, BAZ2B block 8.3%, G9a inh 13.5% and JMJD2A Tudor -19.2%.
`CCCS(=O)(=O)N1CC(=O)N(c2cc(C)ccc2C)C(C)(C(=O)NC2CCCCCC2)C1` (configuration not stated) gave HP1b binding inh 48.2%, BAZ2B block 2.1%, G9a inh -21.6%[59 µM] and JMJD2A Tudor -8.6%.
For CN1C(=O)C(C)(C)c2cc(S(=O)(=O)N3CCCC3C(=O)NCc3ccccc3Cl)ccc21 (configuration not stated) the results were Sfp inh 10.7%, HP1b binding inh 76.0%, BAZ2B block 12.0% and JMJD2A Tudor -14.1%.
